From the supplement of paper PMC3334620 come the findings set out here.

In all, about 33,000 sequences were measured (“E-score (-0.5 to 0.5)”: median about -0.041, highest 2% from about 0.37 on). For the sample, the highest values were picked, then their nearest neighbours and some sequences at random.

The target in this experiment is T1, Ecm22 (UniProt Q05958).
T1 sequence: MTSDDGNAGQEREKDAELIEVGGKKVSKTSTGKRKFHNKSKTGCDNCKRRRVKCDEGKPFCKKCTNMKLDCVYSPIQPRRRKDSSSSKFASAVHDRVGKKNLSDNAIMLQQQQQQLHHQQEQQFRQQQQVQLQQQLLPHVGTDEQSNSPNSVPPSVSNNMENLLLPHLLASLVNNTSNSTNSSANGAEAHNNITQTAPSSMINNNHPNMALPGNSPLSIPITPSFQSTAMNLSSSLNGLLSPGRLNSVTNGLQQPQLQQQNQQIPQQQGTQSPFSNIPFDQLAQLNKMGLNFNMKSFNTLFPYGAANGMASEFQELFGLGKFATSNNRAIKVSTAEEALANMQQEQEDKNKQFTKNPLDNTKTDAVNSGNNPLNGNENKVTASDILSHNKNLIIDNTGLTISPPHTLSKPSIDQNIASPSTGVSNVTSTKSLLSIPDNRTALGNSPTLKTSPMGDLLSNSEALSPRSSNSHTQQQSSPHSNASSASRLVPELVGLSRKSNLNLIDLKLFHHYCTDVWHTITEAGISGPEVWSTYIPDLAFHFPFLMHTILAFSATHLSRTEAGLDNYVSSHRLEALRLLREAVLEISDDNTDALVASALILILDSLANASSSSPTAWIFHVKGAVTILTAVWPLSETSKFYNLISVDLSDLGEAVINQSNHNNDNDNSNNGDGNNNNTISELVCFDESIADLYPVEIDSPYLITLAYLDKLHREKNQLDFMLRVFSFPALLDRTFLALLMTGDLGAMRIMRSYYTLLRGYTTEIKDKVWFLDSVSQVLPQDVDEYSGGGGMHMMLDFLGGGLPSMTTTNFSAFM
The experiment is described as follows: PBM E-score (8-mer binding enrichment) (E-score (-0.5 to 0.5)); higher = stronger / more preferred TF binding. The note with it: protein concentration: 200 nM; construct: GST-full length. An outline of the steps:
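Masliner-normalised scans of fluorescent anti-GST signal were the basis for scoring. That signal came from GST-tagged yeast transcription factors applied at about 100-200 nM to double-stranded universal all-10-mer Agilent arrays on fresh or once-stripped slides. Each ungapped eight-base word, pooled with its reverse complement, received an E-score from the Universal PBM Analysis Suite.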
ATCTCGTC: the “PBM E-score” value is 0.158.

As for CGCATACA, the “PBM E-score” value was 0.111.

Consider GCCCCCCA, for which the “PBM E-score” value stood at -0.365.

Regarding CCTAGCCC, the “PBM E-score” value was -0.222.

In the case of AACGTCGG, the “PBM E-score” value was 0.17.

Turning to AGAACGAG, the “PBM E-score” value was determined as 0.45.

For the sequence GACGATTA, the “PBM E-score” value is 0.0551.

Consider TCGTAGCA, for which the “PBM E-score” value is 0.419.

As for CGCAACGC, the “PBM E-score” value amounted to 0.0974.

Take ATCGTTTC: the “PBM E-score” value amounted to 0.365.

On to CTAGACAG, for which the “PBM E-score” value was -0.189.

Consider AGGTTTGC, for which the “PBM E-score” value turned out to be -0.153.

Regarding CGGTTCGC, the “PBM E-score” value is 0.151.

On to AGACGGTG, for which the “PBM E-score” value came out at -0.132.

In the case of CCACGATA, the “PBM E-score” value was 0.0166.

Turning to GTCCAGCA, the “PBM E-score” value is -0.169.

Regarding ACATTCGG, the “PBM E-score” value is 0.0251.

With CCGACGTC, the “PBM E-score” value was 0.138.

For the sequence ACTCGTAA, the “PBM E-score” value was 0.437.

Take CCAACTTA: the “PBM E-score” value came out at -0.115.

With GTTTCGGA, the “PBM E-score” value was 0.215.

As to AGCGGGTG, the “PBM E-score” value was -0.186.

Turning to ACTCTACG, the “PBM E-score” value was 0.265.

Take CATATACG: the “PBM E-score” value was found to be 0.445.

As for ACTCCGGC, the “PBM E-score” value was 0.0584.

Consider AATACGTC, for which the “PBM E-score” value is 0.0846.

Regarding CCGCGTAC, the “PBM E-score” value stood at 0.231.

With GGCGGCGA, the “PBM E-score” value came to -0.157.

Turning to AATTTGCT, the “PBM E-score” value is -0.0782.

As for GCGTACAA, the “PBM E-score” value was 0.243.
